# Assay outcomes: PubChem, several laboratories
# LMP1 NFkB inh: Epstein-Barr LMP1 NF-kappaB reporter inhibition | LMP1-induced NF-kappaB luciferase reporter cells, luminescence | inhibition, % at 12.5 µM | 350,000 tested, 0.69% active; in the data active means inhibition above about 41%; inconclusive means no clear call, values can overlap the other calls;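 further: 0% = neutral control wells and 100% = reference inhibitor control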
# HSP90 refold inh: inhibitors of HSP90 luciferase refolding in rabbit reticulocyte lysate | luciferase refolding luminescence, 3 h | inhibition, % at 5.6 µM | 290,000 tested, 0.91% active;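 active means inhibition above the screen-wide mean plus 3 SD, computed separately per campaign, cut at about 16% in these data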;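 further: 0% = DMSO wells and 100% = 60 µM geldanamycin wells; inhibitors lower the luminescence because luciferase stays unfolded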
# TWEAK-Fn14 inh: blocks TWEAK-Fn14 interaction in a reporter cell assay; 360,000 tested, 2% active; inhibition, % at 10 µM; TWEAK-stimulated Fn14 reporter cells, luciferase luminescence, 8 h; in the data active means inhibition above about 50%
# TROY NFkB inh: TROY signaling inhibition. inhibition, % at 10 µM. Q293 LMP1-TROYcd NF-kB luciferase reporter, 4 h. 360,000 tested, 0.98% active;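 active means compounds whose plate-normalised and pattern-corrected inhibition of the luciferase reporter signal at the single screening dose is 50% or more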
# HSF-1 act: increases HSF-1 driven luciferase reporter signal; NIH3T3-HGL HSF-1 luciferase reporter, MG132, 8 h; 100% = twice DMSO control signal; activation, % at 9 µM; 300,000 tested, 1.7% active;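 active means mean replicate activation of at least 50% with a set share of replicates each reaching 50%; inconclusive means only one of those two conditions met; inactive means mean below 50% and too few replicates reaching it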;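 further: 0% = median of the neutral control wells and 100% = twice that signal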
# HSF1 inh: HSF1 inhibition | activity change, negative = inhibition, % at 7.5 µM (by protocol) | 300,000 tested, 0.77% active | NIH3T3-HGL HSE-luciferase, MG132-induced, luminescence 8 h; hits give low values;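 active means more than half of replicate wells show activity change below -50%, luminescence cut by over half; inconclusive means some wells, but at most half, below -50%; inactive means no replicate well below -50%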;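 further: luciferase reports HSF-1 transcriptional activity via heat shock element; 0% = median of DMSO wells and -100% = zero luminescence signal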
# HSP90 confirm: confirmation of HSP90 inhibitors | shares compounds with HSP90 refold inh | rabbit reticulocyte lysate, luciferase refolding luminescence, 3 h | inhibition, % at 5.9 µM | 2,300 tested, 64% active | AID 1846; in the data active means inhibition above about 18%;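 further: 0% = vehicle wells and 100% = reference inhibitor wells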
# FLuc counter: blocks native firefly luciferase in HSP90 counter-screen; shares compounds with HSP90 refold inh; 2,300 tested, 48% active; purified native firefly luciferase, luminescence; inhibition, % at 5.9 µM;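 active means inhibition above the mean inhibition of all tested sample wells plus 3 SD, cut at about 10% in these data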;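 further: 0% = DMSO with luciferase and 100% = wells lacking luciferase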
# Target sequence (P08659 whole entry, looked up): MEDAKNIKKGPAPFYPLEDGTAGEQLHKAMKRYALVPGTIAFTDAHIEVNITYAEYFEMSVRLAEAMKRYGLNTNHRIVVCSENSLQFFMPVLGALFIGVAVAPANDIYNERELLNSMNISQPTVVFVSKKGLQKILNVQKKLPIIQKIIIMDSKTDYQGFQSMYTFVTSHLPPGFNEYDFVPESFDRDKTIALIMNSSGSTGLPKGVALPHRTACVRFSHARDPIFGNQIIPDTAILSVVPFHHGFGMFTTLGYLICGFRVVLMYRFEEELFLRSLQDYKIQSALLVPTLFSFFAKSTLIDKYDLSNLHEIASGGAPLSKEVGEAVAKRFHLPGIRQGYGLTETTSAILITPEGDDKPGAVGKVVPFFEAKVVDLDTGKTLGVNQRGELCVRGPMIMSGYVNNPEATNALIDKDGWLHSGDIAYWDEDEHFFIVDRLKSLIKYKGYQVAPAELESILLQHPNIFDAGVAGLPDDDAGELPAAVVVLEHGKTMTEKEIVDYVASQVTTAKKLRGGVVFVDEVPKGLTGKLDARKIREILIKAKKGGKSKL
# The depositor's hits bear a star; ? = inconclusive; . = no result given. Rows were chosen to be rich in hits. Some 4.7% of all compounds tested hit in one or more screens of this group.
SMILES,LMP1 NFkB inh,HSP90 refold inh,TWEAK-Fn14 inh,TROY NFkB inh,HSF-1 act,HSF1 inh,HSP90 confirm,FLuc counter
COc1cc(NC(=O)COc2ccc(Cl)cc2)ccc1NC(=O)C(C)C,4,-1,-7,1,.,.,.,.
c1c2c(cc3sc(N4CCOCC4)nc13)OCCO2,62*,62*,92*,55*,-2,0,85*,78*
CC1CCN(C(=O)c2cc(-c3ccc4c(c3)OCO4)on2)CC1,-13,20*,53*,-24,31,8,39*,28*
NC(=S)N/N=C/c1cn(-c2ccccc2)nc1-c1cccnc1,9,30*,-5,-30,4,4,1,-8
CCOC(=O)N1CCC(=NNc2nc3ccccc3s2)CC1,-6,26*,4,-1,16,0,2,-8
CCOC(=O)N1CCN(Cc2c(F)cccc2Cl)CC1,-3,1,-11,3,19,1,.,.
COC(=O)c1ccc(-c2nc(CN3CCCN(C(=O)c4ccco4)CC3)c(C)o2)cc1,-6,25*,3,-36,2,0,16,-11
COc1cc(OC)cc(C(=O)NCC(=O)OCC(=O)Nc2cc(S(C)(=O)=O)ccc2Cl)c1,-6,27*,-3,16,-7,-7,-11,-15
Cc1ccc(S(=O)(=O)NNC(=O)c2sccc2-n2cccc2)cc1,15,-1,16,-9,24,8,.,.
Cc1ccc([C@@H]2C[C@H]3[C@@H](CN2S(=O)(=O)c2ccc(Cl)cc2)C(=O)C[C@@H](c2ccc(Cl)cc2)N3S(=O)(=O)c2ccccc2C)cc1,-3,.,-7,-10,.,.,.,.
Cc1ccc2nc(Cl)c(/C=N/Nc3ccc(C(=O)O)cc3)cc2c1,-7,29*,51*,26,17,17,18*,-10
O=C(Nc1ccc2[nH]ccc2c1)c1ccccc1,27,44*,-11,-43,10,1,56*,30*
O=C(/C=C/c1ccc(O)c(O)c1)NC(=O)c1ccccc1O,-8,-1,8,-100,27,13,.,.
O=C1NC(Cc2ccccc2)c2nc3ccccc3c(=O)n2-c2cc3ccccc3cc21 (stereo not given),-3,.,2,4,.,.,.,.
CCc1ccc2oc(-c3cccc(N)c3)nc2c1,-28,18*,75*,34,48,26,60*,58*
Cc1cc(NO)nc(-c2ccc(Br)cc2)n1,-46,81*,8,-16,2,5,79*,-17
COc1ccc(N(C)C(=O)c2cc3c(s2)-c2ccccc2OC3)c(OC)c1,14,-1,-34,-4,-55,-43,.,.
COc1cc(S(=O)(=O)NC2CCCC2)ccc1F,2,2,4,24,-2,-1,.,.
Cc1csc(NC(=O)C2COc3ccccc3O2)n1 (stereo not given),1,46*,78*,44,39,16,63*,56*
C[C@@H]1CN([C@@H](C)CO)C(=O)CCCn2cc(nn2)CO[C@H]1CN(C)S(=O)(=O)c1cn(C)cn1,-5,.,1,-3,.,.,.,.
O=C(CN1C(=O)c2ccccc2C1=O)c1ccccc1,1,-2,-1,-8,31,0,.,.
Cc1cc(/C=N/NC(=O)c2cccc(F)c2)c(C)n1-c1ccccc1,-26,25*,39,15,-21,-17,48*,47*
CCc1c(C)nc2cc(-c3ccccc3)[nH]n2c1=O,-18,-4,4,-57,29,25,.,.
CC(NC(=O)/C(C#N)=C/c1ccco1)c1ccccc1 (stereo not given),-4,10,-3,1,-22,-4,.,.
COC(=O)[C@]12CCCCC=C1N(Cc1cccc3ccccc13)C(=O)[C@H](CC(=O)N1CCN(C(=O)C3CC3)CC1)C2,.,.,19,-17,.,.,.,.
SMILES,LMP1 NFkB inh,HSP90 refold inh,TWEAK-Fn14 inh,TROY NFkB inh,HSF-1 act,HSF1 inh,HSP90 confirm,FLuc counter
COc1ccc(CN2CCC[C@]3(N[C@H](c4ccc(C)cc4)[C@@H]4C(=O)N(Cc5ccccc5)C(=O)[C@@H]43)C2=O)cc1,-12,.,-2,6,.,.,.,.
N#Cc1cccc(-c2csc(C(O)c3ccc(F)cc3)n2)c1 (stereo not given),.,.,-14,-40,.,.,.,.
CC(=O)c1cc(-c2ccccc2)n(CCC(=O)NC2CCCCC2)c1C,-5,27*,0,23,25,5,1,-4
O=C(N/N=C/c1cccc(O)c1)c1ccc2c(c1)OCCO2,64*,48*,69*,15,32,9,59*,39*
O=c1[nH]c(Nc2ccccc2)cc2ccccc12,2,17*,12,-11,6,1,25*,-1
Cn1c2ccccc2c(=O)n2c(=O)c3ccccc3cc12,.,19*,.,.,5,-2,23*,-1
c1ccc2[nH]c(SCc3cscn3)nc2c1,-3,0,-10,-23,41,1,.,.
CCc1c(C)[nH]n(-c2nc(-c3ccccc3)cs2)c1=O,9,-4,5,-12,7,2,.,.
CC(C)c1ccc(C(=O)Nc2ccc(CN3CCOCC3)cc2)cc1,17,24*,18,7,-11,1,19*,-10
Fc1ccc(-n2nnc(-c3nccs3)n2)cc1,-16,20*,37,-14,21,21,32*,25*
CCc1nnc(N/N=C/c2c(Cl)cccc2Cl)n1N,5,57*,12,3,?,24,-4,-9
NS(=O)(=O)c1ccc(Oc2ccc(S(N)(=O)=O)cc2)cc1,6,2,1,-16,2,5,.,.
Cc1ccc(C(=O)Nc2ccc3nccnc3c2)cc1,15,26*,49,-18,9,-7,33*,7
COc1cccc(CNC(=O)[C@@H]2CCCN2C(=O)[C@H]2CCCCN2C(=O)c2c(F)cccc2F)c1,.,.,-5,-4,.,.,.,.
CCOc1ccc(/C=C(\C#N)C(=O)c2c(C)[nH]c3ccccc23)cc1OC,5,4,20,31,11,0,.,.
CN(C)c1ccc(C(=S)NCc2ccco2)cc1,-5,57*,63*,-27,-7,-2,65*,38*
Cc1cccc2c3nc4ccccc4nc3n(CCCN3C(=O)c4ccccc4C3=O)c12,-6,25*,71*,-10,12,5,6,-5
O=C(CSc1ncn(-c2ccccc2)n1)N1CCN(c2ccccc2)CC1,9,35*,-3,4,8,0,-6,-6
CN(C)C(CNC(=O)C1CCN(S(=O)(=O)c2cccc(C(F)(F)F)c2)CC1)c1ccccc1 (stereo not given),-7,40*,6,3,19,-2,-4,-13
Cn1nc(N)c2c(-c3ccc(Cl)cc3)c(C#N)c(N)nc21,-1,3,-6,-19,-8,-9,.,.
